Unmarked numbers belong to inactive results. How the calls were made is not given here.
These compounds were tested against Pantothenate synthetase (Mycobacterium tuberculosis (strain ATCC 25618 / H37Rv)) (UniProt P9WIL5) (assay: Coupled enzyme confirmation of inhibitors against recombinant Mtb PanC (AID 375;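 further: 0% = full reaction with vehicle and 100% = no enzyme background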)). Conditions: coupled enzyme assay; at 10 µM, active compounds read high.
Pantothenate synthetase (Mycobacterium tuberculosis (strain ATCC 25618 / H37Rv)), sequence (P9WIL5 whole entry, looked up): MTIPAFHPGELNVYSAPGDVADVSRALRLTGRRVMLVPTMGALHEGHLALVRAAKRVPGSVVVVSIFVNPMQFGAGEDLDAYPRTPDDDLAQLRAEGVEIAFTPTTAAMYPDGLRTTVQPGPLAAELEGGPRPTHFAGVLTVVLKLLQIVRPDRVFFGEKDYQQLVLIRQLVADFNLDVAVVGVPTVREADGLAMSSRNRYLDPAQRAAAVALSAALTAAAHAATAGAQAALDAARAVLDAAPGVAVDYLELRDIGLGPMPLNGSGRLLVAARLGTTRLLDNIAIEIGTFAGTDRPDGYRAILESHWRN

| SMILES | inhibition |
| --- | --- |
| CSCCC(C(=O)Nc1ccc2c(c1)OCO2)N1C(=O)c2ccccc2C1=O (stereo not given) | 0% |
| CCC(Sc1nc(-c2ccccc2)c(C#N)c(=O)[nH]1)C(=O)Nc1cc(C)on1 (stereo not given) | 0% |
| O=C(Cn1nnc2c(cnn2-c2ccc(F)cc2)c1=O)c1ccccc1F | 1% |
| CC(C)CCn1c(N)c(S(=O)(=O)c2cccs2)c2nc3ccccc3nc21 | 0% |
| CCS(=O)(=O)c1ccc(S(=O)(=O)CC)s1 | 0% |
| COc1ccc(-n2nnnc2SCC(=O)N2CCOCC2)cc1 | 3% |
| CCOc1nc(SCCOc2ccccc2)nc(N(C)C)n1 | 4% |
| NS(=O)(=O)c1ccc(CCNC(=O)c2cccnc2)cc1 | 1% |
| CCn1c(SCC(=O)Nc2cccc(C)c2)nc2c(c1=O)SC(C)C2 (stereo not given) | 1% |
| O=C(Nc1cccc(-c2nnc(-c3ccccc3)o2)c1)C1CCCCC1 | 0% |
| CCOC(=O)N1CCC(NC(=O)Cn2ncc3c4ccccc4n(C)c3c2=O)CC1 | 5% |
| CCc1nnc(NC(=O)CSc2nnc(Cc3ccccc3)n2-c2ccc(OC)cc2)s1 | 7% |
| O=C(COC(=O)c1ccco1)NCc1cccs1 | 0% |
| CCOc1ccccc1N(C(=O)c1ccco1)C(C(=O)NC1CCCC1)c1cccnc1 (stereo not given) | 0% |
| CCCCNc1cc(C(=O)O)cc(S(N)(=O)=O)c1Oc1ccccc1 | 3% |
| CC(C)(CSc1nncn1N)NS(=O)(=O)c1ccc(Cl)cc1 | 0% |
| Cc1[nH]nc2c1C(C1CC=CCC1)C(C#N)=C(N)O2 (stereo not given) | 3% |
| CCSc1nnc(NC(=O)CSc2ncccn2)s1 | 0% |
| O=C(c1cnn2c(C(F)F)cc(C3CC3)nc12)N1CCOCC1 | 1% |
| Cc1cc(C(=O)Cn2cncn2)c(C)n1CCc1ccc(F)cc1 | 1% |

| SMILES | inhibition |
| --- | --- |
| Cc1cc(NC(=O)COc2cccc(Oc3ccccc3)c2)no1 | 8% |
| Cc1onc(-c2c(F)cccc2Cl)c1C(=O)Nc1nc2c(s1)CCCC2 | 0% |
| Cc1cc(C)n(Cc2cc(C)c(Cn3nc(C)cc3C)cc2C)n1 | 3% |
| COc1ccc(N2CCN(Cc3cc(=O)oc4cc(C)c(Cl)c(C)c34)CC2)cc1 | 6% |
| CCCCn1c2c(c3ccccc31)CCc1nonc1-2 | 1% |
| CN(CCC#N)C(=O)COC(=O)c1ccc(Cl)c(S(N)(=O)=O)c1 | 0% |
| CCN(CCCNC(=O)CCNC(=O)Cn1ccc2ccccc2c1=O)c1ccccc1 | 1% |
| C=CCc1cccc2cc(C(=O)NCc3cccnc3)c(=O)oc12 | 1% |
| COc1ccc(N2C(=O)c3cccc4cccc(c34)C2=O)nn1 | 0% |
| COc1ccc(-n2c(=O)c3c4c(sc3n3c(C)nnc23)CCCC4)cc1 | 3% |
| O=C(NCC1CCCO1)C1CCN(c2ccc(S(=O)(=O)N3CCCC3)cc2)CC1 (stereo not given) | 0% |
| Brc1ccc(-c2cn3cccnc3n2)cc1 | 0% |
| COc1ccc(S(=O)(=O)N2CCCC(C(=O)N3CCCCCC3)C2)cc1 (stereo not given) | 6% |
| O=C(C1CCN(c2nnc(-n3cccc3)s2)CC1)N1CCN(Cc2ccc3c(c2)OCO3)CC1 | 10% |
| COc1ccccc1-c1noc(-c2ccco2)n1 | 6% |
| COC(=O)c1ccccc1NC(=O)c1ccc(COc2ccccc2)o1 | 0% |
| COc1cc2[nH]c(=O)n(CCCCCC(=O)N3CCN(c4ccccn4)CC3)c(=O)c2cc1OC | 2% |
| COc1ccccc1-n1c(=O)[nH]c2c(C(N)=O)nc(-c3cccnc3)nc21 | 0% |
| Cc1nnc(N2C(=O)c3oc4ccccc4c(=O)c3C2c2ccco2)s1 (stereo not given) | 2% |
| Cc1nc(NCCNC(=O)c2ccco2)c2c(C)c(C)sc2n1 | 2% |
